High-throughput results (PubChem)
SmPrx2 inh = Schistosoma mansoni Prx2 inhibition | S. mansoni Prx2 activity coupled to TGR/GSH (TGR is thioredoxin glutathione reductase), NADPH fluorescence loss, qHTS | Potency, µM | 65,000 tested, 0.07% active | AID 448
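Prx2 inhibition was measured as reduced NADPH consumption when electrons flowed from NADPH through TGR and glutathione to Prx2 and H2O2. Plates were read kinetically over 8 min; enzyme reagents were held at 4 deg C during dispensing.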
AmpC inh no det = inhibitors of E. coli AmpC beta-lactamase without detergent; AmpC nitrocefin hydrolysis, absorbance 480 nm, no detergent; Potency, µM (highest dose often 28.7 µM), inactives show at the top dose activity change, negative = inhibition; 71,000 tested, 1.8% active; further: % of control where 0% means no effect
Target sequence (P00811 whole entry, looked up): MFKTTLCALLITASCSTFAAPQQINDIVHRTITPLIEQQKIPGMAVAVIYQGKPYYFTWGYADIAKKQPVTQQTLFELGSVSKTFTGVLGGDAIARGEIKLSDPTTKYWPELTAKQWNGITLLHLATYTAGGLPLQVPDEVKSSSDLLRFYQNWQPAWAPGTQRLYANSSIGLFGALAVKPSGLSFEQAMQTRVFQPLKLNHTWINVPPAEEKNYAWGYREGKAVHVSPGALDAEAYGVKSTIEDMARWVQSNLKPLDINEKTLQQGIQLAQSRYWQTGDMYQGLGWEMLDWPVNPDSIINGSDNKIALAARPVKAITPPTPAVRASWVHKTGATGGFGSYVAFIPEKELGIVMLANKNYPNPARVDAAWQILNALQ
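AmpC in 20 mM phosphate buffer pH 7.0 was preincubated 15 min at room temperature with compounds. Nitrocefin (800 uM stock) was then added and hydrolysis followed at 480 nm every 20 s for 4 min.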
AmpC det inh = AmpC beta-lactamase inhibition, detergent assay. P00811. purified AmpC, nitrocefin hydrolysis with detergent. Potency, µM (series often up to 28.7 µM), without a hit: at the top dose activity change, negative = inhibition. 71,000 tested, 0.09% active; active means well fitted curve in the direction sought with a large enough effect; inconclusive means small, poorly fitted or top-dose-only effect; further: on the % scale 0 is the no-effect control and ±100 the full control effect
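E. coli AmpC (5.3 nM) in 20 mM phosphate pH 7.0 with 0.01% Triton X-100, preincubated 15 min RT with compound; nitrocefin (2 uL of 800 uM stock) hydrolysis followed by 480 nm absorbance every 20 s over 4 min.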
LT uptake inh = anthrax lethal toxin internalization inhibition; Cells, anthrax lethal toxin internalization, FRET ratio (460/530); Potency, µM (series often up to 40 µM), inactives show at the top dose activity change, negative = inhibition, usual class: inhibitors; AID 912; 70,000 tested, 0.67% active; further: on the % scale 0 is the no-effect control and ±100 the full control effect; nearly all actives have a fitted effect of over 50% in size
Starred values were filed as active, the others as inactive; ? = inconclusive; . = no result shown; [ ] = remark or other dose. A selection: hits, their analogues and other compounds. The true share with any hit is near 2.4%. Unless noted, the call rests on the fitted dose curve. Potency means the concentration at half of the fitted maximal effect.

SMILES | SmPrx2 inh | AmpC inh no det | AmpC det inh | LT uptake inh
CCOC(=O)c1sc(NC(=O)c2noc3c2CCCC3)c(C(=O)OCC)c1C | >57 | 4µM*[single pt active] | 13% | -13%
Cn1c(=O)oc2cc(S(=O)(=O)N3CCCC(C(=O)NCc4ccc5c(c4)OCO5)C3)ccc21 (stereo unspecified) | >57 | 4µM*[single pt active] | 11% | 24%
OC[C@@H](O)CN1CCN(c2ccccc2)CC1 | >57 | -10%[12.8 µM] | 0%[12.8 µM] | -8%[3.58 µM]
Cc1ccc(S(=O)(=O)Cc2ccc(C(=O)N3CCCC3)o2)cc1 | >57 | 4µM*[single pt active] | 12% | -5%
Cc1ccc(S(=O)(=O)NCc2ccncc2)cc1 | >57 | -8% | -5% | -3%
COc1ccc2c(c1)CCc1c(C(=O)NCCc3ccc(OC)c(OC)c3)noc1-2 | ? | 78% | 0% | 0%
CC(C)(C)OC(=O)N[C@@H](Cc1ccccc1)c1nnc(SCC(=O)O)o1 | >57 | -4% | 12% | ?
CC(=O)OCC1=C(C(=O)[O-])N2C(=O)[C@@H](NC(=O)CCC[C@@H](N)C(=O)[O-])[C@@H]2SC1.[Zn+2] | >57 | 1% | -1% | 1%
CN1CCN(c2ccc([N+](=O)[O-])c3[nH]o[n+](=O)c23)CC1 | >57 | 6%[5.75 µM] | -7%[5.75 µM] | ?
COc1nc(Nc2ccc3c(c2)OCO3)nc(OC)n1 | >57 | 4µM*[single pt active] | 11% | -1%
C=C(C)COc1ccc(-c2[nH]ncc2Oc2cccc(OC)c2)c(O)c1 | ? | 10µM* | 3% | ?
COc1ccc(CC(=O)Nc2cccc(-c3nnc(-c4ccccc4)o3)c2)cc1OC | >57 | 62% | -3% | 10µM*
Cc1nc2cnc(N3CCN(C)CC3)nc2n(Cc2ccc(F)cc2)c1=O | >57 | 35% | 1% | -2%
CC(C)Cc1cc(C(=O)Nc2c(F)cc(F)cc2Br)no1 | >57 | 4µM*[single pt active] | 15% | -23%
O=C1CCc2cc(S(=O)(=O)NC(Cc3ccccc3)C(=O)NC3CCCC3)ccc2N1 (stereo unspecified) | >57 | 4µM*[single pt active] | 15% | -17%
[Cl-].[Cl-].[Hg+2] | . | 1.3µM* | 13µM* | ?
CC(=O)N1[C@H](Cc2ccccc2)C=C[C@]1(C)C(=O)NCc1cc(F)cc(C(F)(F)F)c1 | . | 119% | 12% | -7%
O=C(NCc1ccc2c(c1)OCO2)c1cccc2c1C(=O)N(C1CCCCC1)C2 | >57 | 2.5µM*[single pt active] | 14% | 2%
C=CCn1c(=O)n(CCOC)c(=O)c2sc3ccccc3c21 | >57 | 4µM*[single pt active] | 12% | -10%
CCOC(=O)c1c(C)n(CCOC)c2ccc(O)cc12 | >57 | -10% | -2% | -1%
COc1ccc(-c2nc(CS(=O)CC(=O)NCc3ccco3)c(C)o2)cc1OC (stereo unspecified) | >57 | 4µM*[single pt active] | 12% | -2%
O=C(Nc1nc2c(s1)CCCC2)c1ccc2ncsc2c1 | >57 | 78% | 13% | 10µM*
O=C1c2sc3nc4c(c(=O)n3c2C(=O)N1c1ccccc1)CCC4 | >57 | -13% | 12% | -21%
CSc1nc(N)c2ncn([C@@H]3O[C@@H](COP(=O)(O)OP(=O)(O)O)[C@@H](O)[C@H]3O)c2n1 | >57 | 7% | -2% | 10%
CCOC(=O)N1CCC(NC(=O)C2CCCN(S(=O)(=O)c3cccnc3)C2)CC1 (stereo unspecified) | >57 | 4µM*[single pt active] | 12% | -5%
SMILES | SmPrx2 inh | AmpC inh no det | AmpC det inh | LT uptake inh
CC(C)Oc1ccc(NC(N)=O)cc1 | >57 | 20% | -2% | ?
Oc1ccc(N=Cc2ccc(O)c(O)c2)cc1 | . | 13µM* | 5% | ?
CCOc1ccc(C2CC(c3cccc(C)c3)n3ncnc3N2)cc1 (stereo unspecified) | >57 | 83% | 13% | -13%
Cc1nc(NCc2ccccc2)c2nc(-c3ccccc3)n(CCN3CCCC3)c2n1 | . | 77% | 12% | 3%
O=C(O)C/C=C\CC(=O)O | >57 | 0%[5.75 µM] | 8%[5.75 µM] | -4%[8 µM]
COc1ccccc1NC(=O)c1nnn(CC(=O)Nc2ccccc2)c1N | >57 | -22% | 10% | -4%
Cc1ccc2oc(=O)c3cc(C(=O)N4CCN(C(=O)c5ccco5)CC4)sc3c2c1 | >57 | 2% | 13% | -4%
Cc1cccc(C2CC(c3ccc(F)cc3)Nc3nc(N)nn32)c1 (stereo unspecified) | >57 | 4µM*[single pt active] | 11% | 8%
CCCc1cc(C(=O)Nc2sc(C)c(CC)c2C#N)no1 | >57 | 4µM*[single pt active] | 13% | 13µM*
CN(Cc1ccco1)C(=O)C(Cc1ccccc1)NS(=O)(=O)c1ccc2c(c1)CCC(=O)N2 (stereo unspecified) | >57 | 4µM*[single pt active] | 17% | 2%
COc1ccc(C2CC(c3c(Cl)cccc3Cl)n3nc(N)nc3N2)cc1 (stereo unspecified) | >57 | 4µM*[single pt active] | 7% | ?
COCCn1c(=O)c(-c2cccc(C#N)c2)nc2cnc(N3CCOCC3)nc21 | >57 | 11% | 0% | ?
COc1ccc(O[C@H]2C=C[C@@H](c3ccccc3)O[C@@H]2CO/N=C(\C)CCN2CCCc3nc(C)c(C)cc32)cc1 | . | . | . | 5%[8 µM]
O=C(CCCN1CCC2(CC1)C(=O)N(Cc1cccc(F)c1)CN2c1ccccc1)c1ccc(F)cc1 | >57 | 20µM*[single pt active] | -9% | ?
CS(=O)(=O)Nc1cccc(-c2ccc3ncnc(NCc4cccs4)c3c2)c1 | >57 | 6% | 6% | ?
C[C@@H]1O[C@H]1P(=O)(O)O | >57 | 1% | 18% | 8%
COc1ccc(S(=O)(=O)Cc2ccc(C(=O)NCc3ccc(F)cc3)o2)cc1 | >57 | 4µM*[single pt active] | 6% | ?
Cc1csc(NC(=O)C2CCCN(S(=O)(=O)c3cccnc3)C2)n1 (stereo unspecified) | >57 | 3.2µM*[single pt active] | 14% | -1%
OC(CN1C2=NCCCN2c2ccccc21)c1ccc(Cl)cc1 (stereo unspecified) | >57 | 4µM*[single pt active] | 13% | ?
CC1(C)O[C@@H]2O[C@H]([C@H](O)CO/N=C3/[C@H]4O[C@@H]4[C@@H](O)[C@H]4[C@H]3CCn3c(=O)n(-c5ccccc5)c(=O)n34)[C@@H](O)[C@@H]2O1 | . | . | . | 8%[8 µM]
CC(C)(C)C(=O)[C@@H]1[C@@H]2C(=O)N(c3ccc4c(c3)OCCO4)C(=O)[C@@H]2C2c3ccccc3C=CN21 (stereo partly specified) | >57 | 19% | -14% | 1.3µM*
O=C(Cn1ncc2c(=O)oc3ccccc3c21)N(Cc1ccco1)C1CCCCC1 | >57 | 3.2µM*[single pt active] | 10% | -15%
COc1ccc(-n2c(Cc3cc(=O)[nH]c(=O)[nH]3)nnc2SCC(=O)N2CCCC2)cc1 | >57 | 4µM*[single pt active] | 14% | -5%
